Screening results as filed in PubChem.
Sampled rows, rich in hits. Any-hit rate of the full collection: about 1.2%.
NOD2 RIPK2 PPI: blocks binding of human NOD2 to RIPK2 | O43353 | CHO BLA complementation NOD2-RIPK2, CCF4 ratio | inhibition, % at 4.98 µM | 360,000 tested, 0.38% active | AID 624267; in the data active = inhibition above about 21%;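 note: 0% = vehicle only and 100% = reference blocker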
TLR9-MyD88 inh: inhibitors of human TLR9-MyD88 binding; Q9NR96+Q99836; 340,000 tested, 0.21% active; CHO BLA complementation TLR9-MyD88, CCF4 FRET ratio; inhibition, % at 4.98 µM; AID 504734;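 active = inhibition above the mean over all tested compounds plus 3 SD, cut at about 21% in these data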;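 note: 0% = DMSO only wells and 100% = clavulanate BLA inhibitor control wells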
GC-B act: GC-B (human) receptor activation; HEK293-GC-B cells, CNP EC30, cGMP TR-FRET; 0% at EC30 CNP, 100% saturating CNP; activation, % at 10 µM; P20594; 370,000 tested, 0.11% active;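 active = activation at 10 µM reaching about 35% in either raw or pattern-adjusted values, limit read from the data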
Target sequence (P20594 whole entry, looked up): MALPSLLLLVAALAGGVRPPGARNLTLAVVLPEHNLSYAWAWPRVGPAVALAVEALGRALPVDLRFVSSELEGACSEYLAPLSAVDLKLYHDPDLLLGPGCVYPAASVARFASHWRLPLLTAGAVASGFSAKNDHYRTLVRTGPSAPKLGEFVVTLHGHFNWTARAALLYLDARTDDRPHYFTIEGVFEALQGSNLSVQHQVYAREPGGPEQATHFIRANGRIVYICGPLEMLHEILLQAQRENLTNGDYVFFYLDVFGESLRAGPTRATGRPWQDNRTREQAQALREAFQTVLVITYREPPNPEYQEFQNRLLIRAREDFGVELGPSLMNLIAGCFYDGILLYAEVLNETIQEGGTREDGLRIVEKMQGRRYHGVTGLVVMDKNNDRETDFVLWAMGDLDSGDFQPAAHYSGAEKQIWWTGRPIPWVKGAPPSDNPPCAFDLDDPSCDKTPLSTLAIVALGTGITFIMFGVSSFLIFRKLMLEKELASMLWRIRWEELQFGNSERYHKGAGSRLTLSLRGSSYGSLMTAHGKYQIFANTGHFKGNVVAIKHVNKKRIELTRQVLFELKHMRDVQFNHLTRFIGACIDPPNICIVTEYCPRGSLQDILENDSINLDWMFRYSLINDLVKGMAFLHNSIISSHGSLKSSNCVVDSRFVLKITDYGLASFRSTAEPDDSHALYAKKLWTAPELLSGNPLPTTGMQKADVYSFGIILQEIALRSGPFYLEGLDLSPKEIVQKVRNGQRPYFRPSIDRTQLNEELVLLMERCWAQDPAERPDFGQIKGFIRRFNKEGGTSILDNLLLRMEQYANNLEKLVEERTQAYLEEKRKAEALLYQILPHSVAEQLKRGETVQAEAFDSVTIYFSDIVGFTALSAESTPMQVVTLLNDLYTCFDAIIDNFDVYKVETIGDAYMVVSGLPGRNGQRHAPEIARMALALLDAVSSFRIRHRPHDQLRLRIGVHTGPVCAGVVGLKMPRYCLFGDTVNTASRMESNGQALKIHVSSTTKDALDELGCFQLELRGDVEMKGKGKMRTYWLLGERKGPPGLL
Neddyl block: inhibitors of human cullin neddylation. inhibition, % at 25 µM. TR-FRET cullin neddylation, biochemical. 360,000 tested, 0.58% active; in the data active = inhibition above about 36%
NPR1 activator: GC-A (human) enzyme activation | P16066 | HEK293 GC-A cells, cGMP TR-FRET, EC30 ANP; 0% at EC30 ANP, 100% saturating ANP | activation, % at 10 µM | 370,000 tested, 0.14% active; in the data active = activation above about 40%
TLR4 MyD88 comp: TLR4-MyD88 interaction inhibition in cells; HeLa CL3-4 TLR4/MyD88 BLA complementation, FRET ratio; AID 861; 200,000 tested, 0.18% active; inhibition, % at 8.4 µM; in the data active = inhibition above about 25%;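 note: 0% = vehicle and 100% = reference inhibitor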
NOD2-RIPK2 conf: NOD2-RIPK2 interaction inhibition confirmed. shares compounds with NOD2 RIPK2 PPI. CHO cells, NOD2-RIPK2 BLA complementation, CCF4 FRET. inhibition, % at 4.98 µM. 1,200 tested, 70% active. AID 624370;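 active = mean inhibition across replicates above a set limit taken from the earlier primary screen, cut at about 21% in these data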;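 note: 0% = DMSO-only wells and the high end = clavulanate BLA-blocked wells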
BLA counter: hits BLA reporter in NOD2-RIPK2 inhibitor counterscreen. CHO BLA reporter, CCF4 FRET ratio. shares compounds with NOD2 RIPK2 PPI. inhibition, % at 4.98 µM. 1,200 tested, 57% active;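 active = mean inhibition above the low-control mean inhibition plus three low-control SD, cut at about 11% in these data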;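 note: 0% = DMSO only wells and 100% = clavulanate high control wells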
Neddyl conf: cullin neddylation inhibition, confirmation; calls only at 25 µM; shares compounds with Neddyl block; AID 652217; TR-FRET cullin neddylation biochemical assay; 1,800 tested, 13% active; in the data active = inhibition above about 40%;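 note: neddylation substrate is the cullin 1 ring ligase complex with SKP2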
* hit, by the source's call; i = inactive; nt = no result shown.

SMILES	NOD2 RIPK2 PPI	TLR9-MyD88 inh	GC-B act	Neddyl block	NPR1 activator	TLR4 MyD88 comp	NOD2-RIPK2 conf	BLA counter	others
O=C(NC1CCCCN(Cc2cccc(F)c2)C1=O)c1ccc2ccccc2c1 (configuration not stated)	nt	nt	-4.7	nt	2.2	nt	nt	nt
CCS(=O)(=O)Nc1cccc(C2=NN(S(=O)(=O)CC)C(c3cccs3)C2)c1 (configuration not stated)	3.4	-1.3	3.3	6.9	-0.6	nt	nt	nt
CCOC(=O)C1(CCCc2ccccc2)CCN(C(=O)c2ccoc2)CC1	44.6*	-7.2	-2.4	11.9	0.2	-2.6	-0.8	-3.8
S=c1[nH]nc(-c2ccccc2)n1/N=C/C=C/c1ccco1	4.8	3.9	-6.5	-5.8	-3.0	-1.0	nt	nt
Cc1nn(-c2ccccc2)c2c1P(=O)(O)/C(=C1\N(C)c3ccccc3C1(C)C)C=N2	24.4*	7.5	6.3	44.8*	3.1	16.9	16.1	18.8*	Neddyl conf=i
C/C(=C\C(=S)Nc1ccccc1)Nc1ccc2ccccc2c1	2.3	5.5	-4.5	4.6	-5.5	9.3	nt	nt
O=C(Cc1csc(Nc2nc(=S)[nH]c3ccccc23)n1)NCCCN1CCN(c2ccccc2F)CC1	47.0*	20.3	0.4	33.2	3.1	5.6	46.1*	53.6*
Cc1cccc(NC(=O)CNC(=O)c2ccc3c(c2)OCO3)n1	37.6*	-0.7	-1.3	2.2	1.1	nt	-6.4	2.1
Cc1noc2ncnc(Sc3ccccc3Cl)c12	27.9*	19.9	3.7	-21.1	2.2	9.6	22.8*	-5.6
CN(C)c1ccc(C=Cc2ccnc3ccccc23)cc1N	32.6*	nt	-6.6	8.6	-2.4	nt	32.4*	32.5*
O=C(Cn1ncc(Cl)c(Cl)c1=O)NCC1CCCCC1	21.4*	10.9	0.7	-117.2	4.6	21.0	29.1*	-1.8
CC(NCc1ccco1)C(=O)N1CCCN(C)CC1 (configuration not stated)	nt	nt	-4.5	nt	1.0	nt	nt	nt
CCOC(=O)Nc1ccc2c(c1)N(C(=O)CCN(CC)CC)c1ccccc1S2=O (configuration not stated)	31.4*	1.9	9.8	4.2	5.5	nt	12.5	0.9
CCCCn1c(=O)[nH]c(=O)c2c1nc(-c1ccccc1OC(F)F)n2C	-15.3	-8.0	9.0	18.9	4.8	nt	nt	nt
CC(=O)c1ccc(/C=C/c2nc3ccccc3n2C)o1	54.2*	nt	0.1	nt	30.8	nt	68.1*	69.8*
O=C(NCCO)[C@H](Cc1ccccc1)NC1(C(=O)NCCN2CCOCC2)CCCCC1	nt	nt	-1.4	nt	-0.1	nt	nt	nt
O=C(c1ccccc1)c1sc(Nc2ccc3c(c2)OCO3)nc1-c1ccccc1	21.3*	nt	0.6	-2.5	-3.1	nt	20.3	25.5*
COC1=C(OC)C(=O)C(Sc2ccc3ccccc3c2)=CC1=O	25.1*	20.0	19.6	-71.7	40.1*	nt	69.5*	31.4*
O=C(C[n+]1ccccc1)c1ccc(NC(=O)c2ccccc2)cc1	35.2*	-0.2	-12.9	-5.8	-1.4	15.1	-1.1	-6.7
O=C1OCCN1C(=O)[C@H]1[C@H](c2ccc(Cl)cc2)C(c2ccccc2)=NN1c1ccccc1	2.4	-3.0	-0.9	nt	-9.3	nt	nt	nt
C=C1C(=O)[C@]23C[C@H]1CCC2[C@@]1(C)C(C[C@@H]3O)[C@](C)(C(=O)OC)CC[C@@H]1O (some centres not stated)	76.6*	nt	10.9	2.6	16.3	nt	67.0*	9.8
ClC(Cl)(c1nnnn1-c1ccccc1)c1nnnn1-c1ccccc1	42.3*	12.3	17.6	5.4	28.4	-1.2	42.2*	7.0
CCN(CC)c1ccc(C(=C2C=CC(=[N+](CC)CC)C=C2)c2ccc(N(CC)CC)cc2)cc1	41.0*	18.1	-66.5	36.0	-250.7	nt	49.3*	-7.4
O=C(Nc1ccc(Br)c(C(F)(F)F)c1)[C@@H]1CC=C[C@@H]2CCN(CC3CC3)C(=O)[C@@H]21	nt	nt	-2.0	nt	-1.6	nt	nt	nt
C=CCN1C=CC(=O)[C@@H](OC(=O)Nc2ccc(Br)cc2)[C@H]1c1ccccc1Br	0.5	8.9	-2.0	-5.4	-6.8	nt	nt	nt
SMILES	NOD2 RIPK2 PPI	TLR9-MyD88 inh	GC-B act	Neddyl block	NPR1 activator	TLR4 MyD88 comp	NOD2-RIPK2 conf	BLA counter	others
COc1cccc(N2C(=O)CC(N3CCN(c4ccc([N+](=O)[O-])cc4)CC3)C2=O)c1 (configuration not stated)	0.8	-2.9	-3.7	-37.0	5.5	nt	nt	nt
Cc1cccc(CS(=O)(=O)c2ncc(Cl)c(C(=O)NCc3ccc4c(c3)OCO4)n2)c1	38.6*	0.5	18.2	-3.2	22.4	nt	42.1*	10.2
CCOC(=O)C1CCN(C(=O)c2cc3ccc(OC)cc3[nH]2)CC1	-15.0	-5.6	-3.8	4.5	2.3	nt	nt	nt
Cc1ccccc1NC(=O)CSc1nnc(-c2cc(-c3ccccc3)n[nH]2)n1N	nt	nt	-6.0	nt	1.5	nt	nt	nt
O=c1oc2ccccc2cc1-c1nnc(NCc2ccco2)s1	35.2*	13.7	-4.6	50.2*	19.2	21.0	35.8*	41.0*	Neddyl conf=i
O=C1CC2(CCCCCC2)Oc2ccc(Cl)cc21	-5.9	2.7	-0.3	34.4	-3.1	nt	nt	nt
O=C(CSc1nnc(-c2cccs2)o1)c1ccc(F)cc1	nt	nt	2.8	nt	3.2	nt	nt	nt
c1ccc(CCn2cccc2)nc1	-2.0	3.0	-1.5	-3.0	4.9	nt	nt	nt
N#CC1=C(N)Oc2cc(O)c(Cl)cc2C1c1cccnc1 (configuration not stated)	30.8*	9.1	0.4	-13.7	1.7	nt	-0.9	3.7
O=C(C#Cc1cccc([N+](=O)[O-])c1)c1ccccc1	27.2*	6.5	nt	3.5	nt	-1.4	77.1*	17.0*
CC(C)[C@H](NC(=O)OC(C)(C)C)c1nnc(S(=O)(=O)Cc2c(F)cccc2Cl)o1	68.6*	15.7	5.7	-4.8	7.8	nt	69.7*	9.6
C[C@H](O)[C@@H]1CN2CCc3ccc(-c4ccc5c(c4)OCO5)cc3[C@@H]2C[C@@H]1N(C)Cc1cc(Cl)cc(Cl)c1	nt	nt	1.8	nt	3.1	nt	nt	nt
Cc1cn2nc(N)c3ccccc3c2n1	37.0*	0.9	3.4	nt	4.7	-4.4	-3.8	1.9
N#CC(=C1C=C(Br)C(=NO)C=C1Cl)c1cccc2ccccc12	41.4*	-1.0	0.9	-16.9	-4.4	nt	58.2*	29.8*
c1ccc(C2=Nn3c(nnc3-c3ccco3)SC2)cc1	-3.8	-4.6	3.4	-9.2	8.5	-6.8	nt	nt
